PubChem BioAssay AID1159580 (chemical genetic matrix, 2015)
In all, about 5,500 compounds went through this assay and about 2,000 (36%) were called active. About 18% were inconclusive and are not listed. Rule as the data show it: active = normalized growth mostly below about 0.91 (no sharp cut-off); inconclusive = no clear call, values can overlap the other calls; inactive = mostly above about 0.92. Some of the results follow.

Experiment: chemical genetic growth profiling, strain panel (AID 1159580);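 also: tested at 20 µM; growth read once vehicle control cultures reached saturation at 30 °C; 1 = growth at the plate median or of vehicle wells; lower values mean less growth of the strain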
Settings: S. cerevisiae deletion strains, growth OD
[1] = locus YAL013W, strain DEP1, stronger effect = lower value
[2] = locus YBR229C, strain ROT2, stronger effect = lower value
[3] = locus YDL101C, strain DUN1, stronger effect = lower value
[4] = locus YDR150W, strain NUM1, stronger effect = lower value
[5] = locus YEL061C, strain CIN8, stronger effect = lower value
[6] = locus YGR078C, strain PAC10, stronger effect = lower value
[7] = locus YGR229C, strain SMI1, stronger effect = lower value
[8] = locus YHR030C, strain SLT2, stronger effect = lower value
[9] = locus YHR087W, strain rtc3, stronger effect = lower value
[10] = locus YJR043C, strain POL32, stronger effect = lower value
[11] = locus YJR075W, strain HOC1, stronger effect = lower value
[12] = locus YKL190W, strain CNB1, stronger effect = lower value
[13] = locus YLR039C, strain RIC1, stronger effect = lower value
[14] = locus YLR058C, strain SHM2 (second series), stronger effect = lower value
[15] = locus YLR085C, strain ARP6, stronger effect = lower value
[16] = locus YLR262C, strain YPT6, stronger effect = lower value
[17] = locus YML094W, strain GIM5, stronger effect = lower value
[18] = locus YMR219W, strain ESC1, stronger effect = lower value
[19] = locus YMR263W, strain SAP30, stronger effect = lower value
[20] = locus YMR307W, strain GAS1, stronger effect = lower value
[21] = locus YNL153C, strain GIM3, stronger effect = lower value
[22] = locus YNL298W, strain CLA4 (second series), stronger effect = lower value
[23] = locus YNL322C, strain KRE1, stronger effect = lower value
[24] = locus YNR030W, strain Alg12, stronger effect = lower value
[25] = locus YOL006C, strain TOP1, stronger effect = lower value
[26] = locus YPL055C, strain LGE1, stronger effect = lower value
[27] = locus YPL241C, strain CIN2, stronger effect = lower value
[28] = locus YPR135W, strain CTF4, stronger effect = lower value
[29] = locus YCL061C, strain MRC1, stronger effect = lower value
[30] = locus YJL187C, strain SWE1, stronger effect = lower value

Measured: normalized growth

Cc1c(S(=O)(=O)c2ccc(Cl)cc2)csc1S(=O)(=O)N/N=C\c1c(Cl)cccc1Cl
inactive: [1] 1 | [2] 1.01 | [3] 1.02 | locus YDL134C, strain PPH21, stronger effect = lower value 0.996 | [4] 0.948 | [5] 0.991 | [6] 1.01 | [7] 1 | [8] 1.02 | [9] 0.998 | [10] 1.01 | [11] 1.03 | [12] 1 | [13] 1 | [14] 1.01 | [15] 1.04 | [16] 1 | [17] 0.988 | [18] 1.01 | [19] 0.984 | [20] 1.04 | [21] 1 | [22] 1.03 | [23] 1 | [24] 1.01 | [25] 1.03 | [26] 0.886 | [27] 0.993 | [28] 1

Cc1cscc1S(=O)(=O)c1ccc(Cl)cc1
inactive: [1] 0.991 | [2] 0.969 | [29] 0.97 | [3] 0.966 | [4] 0.929 | [5] 0.98 | [6] 0.958 | [7] 0.981 | [8] 0.821 | [9] 0.974 | [30] 1 | [10] 0.958 | [11] 0.922 | [12] 0.991 | [13] 0.819 | [14] 0.975 | [15] 0.967 | [16] 0.833 | [17] 0.969 | [18] 0.978 | [19] 0.953 | [20] 0.855 | locus YNL128W, strain TEP1, stronger effect = lower value 0.994 | [21] 0.945 | [22] 0.961 | [23] 0.975 | [24] 0.95 | [25] 0.904 | [26] 0.898 | [27] 0.953 | [28] 0.765

Cc1c(S(=O)(=O)c2ccc(Cl)cc2)csc1C(=O)NNc1cccc(Cl)c1
inactive: locus YAR019C, strain CDC15, stronger effect = lower value 0.964 | locus YBL105C, strain PKC1, stronger effect = lower value 0.958 | locus YBR135W, strain CKS1, stronger effect = lower value 0.96 | locus YBR136W, strain MEC1, stronger effect = lower value 0.962 | locus YBR160W, strain CDC28, stronger effect = lower value 0.957 | locus YDL017W, strain CDC7, stronger effect = lower value 0.967 | locus YDL028C, strain MPS1, stronger effect = lower value 0.97 | [3] 0.978 | locus YDL108W, strain KIN28, stronger effect = lower value 0.973 | locus YDL132W, strain cdc53, stronger effect = lower value 0.954 | locus YDL214C, strain PRR2, stronger effect = lower value 0.826 | locus YDR052C, strain DBF4, stronger effect = lower value 0.953 | locus YDR054C, strain cdc34, stronger effect = lower value 0.947 | locus YDR226W, strain ADK1, stronger effect = lower value 0.959 | locus YDR477W, strain SNF1, stronger effect = lower value 0.769 | locus YER133W, strain GLC7, stronger effect = lower value 0.864 | locus YFL009W, strain cdc4, stronger effect = lower value 0.962 | locus YFL029C, strain CAK1, stronger effect = lower value 0.959 | locus YFR003C, strain YPI1, stronger effect = lower value 0.967 | locus YFR028C, strain CDC14, stronger effect = lower value 0.948 | locus YGR040W, strain KSS1, stronger effect = lower value 0.811 | locus YGR052W, strain FMP48, stronger effect = lower value 0.71 | locus YGR092W, strain DBF2, stronger effect = lower value 0.783 | [8] 0.884 | locus YHR079C, strain IRE1, stronger effect = lower value 1.01 | locus YHR082C, strain KSP1, stronger effect = lower value 0.958 | locus YHR205W, strain SCH9, stronger effect = lower value 0.907 | locus YIL147C, strain SLN1, stronger effect = lower value 0.972 | locus YJL095W, strain BCK1, stronger effect = lower value 0.679 | locus YJL128C, strain PBS2, stronger effect = lower value 0.968 | locus YJL157C, strain FAR1, stronger effect = lower value 0.886 | locus YJR016C, strain ILV3, stronger effect = lower value 0.968 | locus YJR066W, strain TOR1 (second series), stronger effect = lower value 0.684 | locus YJR066W, strain TOR1, stronger effect = lower value 0.872 | locus YKL048C, strain ELM1, stronger effect = lower value 0.947 | locus YKL067W, strain YNK1, stronger effect = lower value 0.879 | locus YKL101W, strain HSL1, stronger effect = lower value 0.948 | locus YKL193C, strain SDS22, stronger effect = lower value 0.963 | locus YKL203C, strain TOR2, stronger effect = lower value 0.954 | locus YLR133W, strain CKI1, stronger effect = lower value 0.81 | locus YLR403W, strain SFP1, stronger effect = lower value 0.877 | locus YML070W, strain DAK1, stronger effect = lower value 0.823 | locus YMR001C, strain CDC5, stronger effect = lower value 0.961 | locus YMR205C, strain PFK2 (second series), stronger effect = lower value 0.91 | locus YMR277W, strain FCP1, stronger effect = lower value 0.96 | locus YNL006W, strain LST8, stronger effect = lower value 0.963 | locus YNL020C, strain ARK1, stronger effect = lower value 0.941 | locus YNL161W, strain CBK1, stronger effect = lower value 0.955 | locus YNL183C, strain NPR1, stronger effect = lower value 0.911 | locus YNL207W, strain RIO2, stronger effect = lower value 0.969 | locus YNL222W, strain SSU72, stronger effect = lower value 0.961 | locus YNL307C, strain MCK1 (second series), stronger effect = lower value 0.743 | locus YOL078W, strain AVO1, stronger effect = lower value 0.965 | locus YOL136C, strain PFK27, stronger effect = lower value 0.889 | locus YOR119C, strain RIO1, stronger effect = lower value 0.905 | locus YOR231W, strain MKK1, stronger effect = lower value 0.942 | locus YOR329C, strain SCD5, stronger effect = lower value 0.969 | locus YPL031C, strain PHO85, stronger effect = lower value 0.852 | locus YPL153C, strain RAD53, stronger effect = lower value 0.857 | locus YPL204W, strain HRR25, stronger effect = lower value 0.897 | locus YPL209C, strain IPL1, stronger effect = lower value 0.955 | locus YPR025C, strain CCL1, stronger effect = lower value 0.962 | locus YPR106W, strain ISR1, stronger effect = lower value 0.971 | locus YPR111W, strain DBF20, stronger effect = lower value 0.952 | strain NNK1, stronger effect = lower value 0.966 | strain TSCII, stronger effect = lower value 0.957
active: locus YER123W, strain YCK3, stronger effect = lower value 0.574 | locus YFR019W, strain FAB1, stronger effect = lower value 0.653 | locus YLR113W, strain HOG1, stronger effect = lower value 0.675 | locus YPL256C, strain CLN2, stronger effect = lower value 0.733

Cc1c(S(=O)(=O)c2ccc(Cl)cc2)csc1C(=O)Nc1ccc(N2CCOCC2)c(Cl)c1
inactive: [1] 0.992 | [2] 1.03 | [29] 1.05 | [3] 1.06 | [4] 1.05 | [5] 1.03 | [6] 1.07 | [8] 1.06 | [9] 0.999 | [30] 1.03 | [10] 1.03 | [12] 0.982 | [13] 0.992 | [14] 0.989 | [15] 0.947 | [16] 1.12 | [17] 0.988 | [18] 1 | [19] 1.03 | [20] 1.03 | [21] 1.06 | [22] 0.999 | [23] 0.991 | [24] 0.995 | [25] 1.03 | [26] 1.05 | [27] 0.984 | [28] 1.13
active: [11] 1.15 [resistant]
